Among all 53,000 sequences or so, about 3,700 (7%) were called active. Only a selection was taken, and actives are over-represented in it overall. Unmarked numbers belong to inactive results.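 Rule for the calls: active = gene knockdowns whose robust z-score for IL-1 alpha signal is at least 2 or at most -2, so actives lie on both sides; inactive = the rest.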

The nature of this assay: Components of the Cytosolic LPS Sensing Pathway: Gene Identification via Genome-wide siRNA Screen. Conditions: RAW264.7 macrophages, IL-1a HTRF, actives lie on both sides, screened at 100 nM (by protocol), cells primed 5 h with Pam3CSK4 first. The source says: Non-canonical inflammasome activation by cytosolic LPS is a critical component of the host response to Gram-negative bacterial infection, however we lack a comprehensive understanding of the cellular processes that control this pathway. Here we describe a genome-wide siRNA screen to identify genes regulating the mouse macrophage IL-1 alpha response to cytosolic LPS.
RAW264.7 cells were maintained in complete DMEM media, comprising DMEM with 4.5 g/L glucose, 10% FBS (Gemini Bio-Products, West Sacramento, CA), 2 mM Glutamine (Lonza) and 20 mM HEPES (Lonza), hereafter complete DMEM.
The RNAi screen was conducted in 384-well format using the Ambion Silencer Mouse Genome siRNA Library (#4391425), which consists of three unique, nonoverlapping, nonpooled siRNAs for each of 17,000 gene targets. siRNA reagents ([…]) were stamped into 384-well white flat-bottom microplates (Corning, 3570) using a Velocity11 VPrep liquid handling system (Agilent) integrated into a BioCel robotic platform (Agilent) in columns 1-22, leaving columns 23-24 empty for negative (Ambion, Negative control #1) and positive (mouse Casp4) controls, respectively. The median value of each plate's negative control column was used to normalize sample wells, and the positive control was used to assess transfection efficiency and assay performance.
Lipofectamine RNAiMAX Transfection Reagent ([…]; Invitrogen) was added in […] serum-free, antibiotic-free media to plate wells using a Thermo Scientific Matrix WellMate and Microplate Stacker. Plates were incubated for 45 min at room temperature to allow for the sufficient formation of siRNA-lipid complexes. Cells were seeded at a density of 1x10^4 cells per well in 20 microL media containing 20% (vol/vol) FBS without antibiotics. The final concentration of siRNA in each well was 100 nM. Cells were cultured for 48h at 37 degrees C in 5% CO2 before addition of […] of TLR ligand Pam3CSK4 for 5 hours. The medium was then removed, replaced with […] growth media and cell were transfected with […] of LipidA and TransIT-TKO (Mirus) for 24 hour. At the end of the LipidA treatment, […] of supernatant was transferred to a 384 Greiner Bio-one non-binding low volume plate and […] of IL-1a HTRF reagent (Cisbio, 62MIL1APEH) was added and incubated at room temperature overnight. The plates were read on an EnVision plate reader (PerkinElmer). Cell viability was measured by adding 20ul Cell Titer Glo to the original plate and running a luminescence read on the EnVision. The quantified IL-1a signal for each siRNA gene-targeted well was divided by the median of the negative control wells and multiplied by 100 to achieve a negative control normalized value for each well/siRNA. This normalized value was then used to generate a robust z-score by first taking the log of each value and then by subtracting the median and dividing by the […].
For the sequence GGAUGAUGAAUUCACACACTT against Calr, the z-score is 3.18 (active). As for GGCUGGAUGUCAGAUUGCATT against Olfr1389, the z-score was -1.38.

Consider GCGCAAAAGGACCUAUGAGTT against Rela, for which the z-score is -0.342.

Regarding GGGUUAGAGUAAGGUAUUATT against Tsn, the z-score was -0.879. With CCAGUACAAAGCCACAAUATT against Rab7, the z-score is 5.54 (active). As for GCCACGACACGAUGACAUATT against Plcxd1, the z-score was 0.918. In the case of GGAUAACAGAGAUUUCUCCTT against Il15ra, the z-score was 0.0534.

Take GGUGCAUGCACUGAAGAAGTT against Mpv17: the z-score was 1.39. For the sequence GGAGAAGUCUUCAUUUGAATT against Tubgcp2, the z-score is -0.331. In the case of CCCUGGGUGUACAAGUCCUTT against Slc25a41, the z-score was -0.084. Under CCUCGAGUUCGGAAACAGATT against Chd8 stands -1.06; under GGCUACUGUUGCUGCAUUUTT against Lin7c, -2.49 (active). With GGGAGAAACCUGUGCAAAUTT against Serpinb6c, the z-score was 0.459. Take GGACUUCAAGGACUUCUACTT against Crtap: the z-score is 0.112. The value for CCGUGGAGUAACAAGUAUGTT against Capzb was -1.07; that for CGAACUUGUACAGAAGAAUTT against Slfn3 was -0.311; that for GGACAAUUGCCUUUUGACATT against Thbs3 was 0.146. For UAGCCACUCAUCAUUCUAATT against Gm10319, the z-score was 0.964.

Regarding CGGUGACGACGGAAUUCUATT against Cpne4, the z-score is -1.42. As to AGUGCUCAUUAACUGUCGCTT against Snrpd2, the z-score is -2.75 (active). For the sequence GGGAAAUGCUUCUAAAAAUTT against Pcdhb11, the z-score is 0.377. For the sequence GGAGAAGCUCAUCUCUCUGTT against Rfx2, the z-score was -1.35. With GGACAUCAAGUUCUUGCCATT against Hspa5, the z-score is -0.478. For GGGUUUGACCUGAUUUCUCTT against Col9a1, the z-score was 0.305.

For the sequence GCUAAGCGGAAUGCACUCGTT against Cxcl5, the z-score is -2.23 (active).

In the case of GGGAUUCAGACAUGUGCUGTT against 4930503E14Rik, the z-score is -0.658. For the sequence GGGAUACAGAUUUUGUUUATT against Olfr1261, the z-score was -0.116.

With GCCACUCACCUAGCAAAGATT against Fbrsl1, the z-score is -1.36. The value for GGGCAAUUUGGAGCUUACCTT against Erbb2 was -0.952; that for GGUCGUGCAUGACAACUAUTT against Itk was 2.62 (active).
